# Results as given in PMC7862700, “An all-to-all approach to the identification of sequence-specific readers for epigenetic DNA modifications on cytosine”.
# What was measured:
# Assay in all cases: DAPPL (digital affinity profiling via proximity ligation, sequencing); 10 mM Tris-HCl pH 7.5, 50 mM NaCl, 1 mM DTT, 4% glycerol, room temperature, 30 min; GST-TFs on glutathione beads, 16-mer random dsDNA library, 0.1% formaldehyde crosslink after washing; high values mean tight binding
# [1] = target: T1, FLI1 (Homo sapiens, UniProt Q01543 1-452); conditions: protein: recombinant; tags: N-terminal GST; dsDNA, one strand shown
# T1 sequence: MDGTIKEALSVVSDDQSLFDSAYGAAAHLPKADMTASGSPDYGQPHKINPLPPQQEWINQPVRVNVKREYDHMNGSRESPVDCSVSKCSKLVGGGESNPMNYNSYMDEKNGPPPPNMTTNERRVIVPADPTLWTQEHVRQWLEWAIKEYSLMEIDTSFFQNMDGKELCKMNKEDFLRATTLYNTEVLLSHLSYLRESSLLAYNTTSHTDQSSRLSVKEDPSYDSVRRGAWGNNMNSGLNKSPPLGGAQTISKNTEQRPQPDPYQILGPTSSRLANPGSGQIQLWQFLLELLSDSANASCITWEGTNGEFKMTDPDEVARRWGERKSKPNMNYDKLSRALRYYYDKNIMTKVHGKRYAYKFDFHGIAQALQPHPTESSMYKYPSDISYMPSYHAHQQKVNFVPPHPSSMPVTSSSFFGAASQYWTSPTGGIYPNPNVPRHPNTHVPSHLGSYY
# Summary of the method: (§1)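 Binding signal is each hexamer's read frequency for a factor divided by its frequency in the tag-only sample. The factors were GST-fused human transcription factors from yeast, captured on glutathione beads, DNA-barcoded and pooled with that sample. Pools were incubated with 200 nmole of a random double-stranded 16-mer DNA library in Tris/NaCl/DTT/glycerol buffer at room temperature for 30 min, then washed, crosslinked with 0.1% formaldehyde, proximity-ligated with BsaI/T4 ligase (1 h, 37 °C), PCR-amplified and sequenced on an Illumina NextSeq500.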
# [2] = target: T2, ELK1 (Homo sapiens, UniProt P19419 1-428); conditions: protein: recombinant; tags: N-terminal GST; dsDNA, one strand shown
# T2 sequence: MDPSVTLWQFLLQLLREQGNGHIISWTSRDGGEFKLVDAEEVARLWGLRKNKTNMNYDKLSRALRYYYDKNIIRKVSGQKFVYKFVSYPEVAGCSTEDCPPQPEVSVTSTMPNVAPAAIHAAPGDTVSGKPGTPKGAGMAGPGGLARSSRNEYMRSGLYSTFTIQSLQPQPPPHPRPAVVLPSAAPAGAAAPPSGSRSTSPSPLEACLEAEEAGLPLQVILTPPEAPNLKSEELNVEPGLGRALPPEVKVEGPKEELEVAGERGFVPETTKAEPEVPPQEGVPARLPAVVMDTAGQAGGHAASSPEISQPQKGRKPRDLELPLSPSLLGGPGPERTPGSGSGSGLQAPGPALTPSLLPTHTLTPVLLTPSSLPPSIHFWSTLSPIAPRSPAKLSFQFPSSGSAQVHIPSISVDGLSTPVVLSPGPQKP
# Summary of the method: as §1
# [3] = target: T3, GABPA (Homo sapiens, UniProt Q06546 1-454); conditions: protein: recombinant; tags: N-terminal GST; dsDNA, one strand shown
# T3 sequence: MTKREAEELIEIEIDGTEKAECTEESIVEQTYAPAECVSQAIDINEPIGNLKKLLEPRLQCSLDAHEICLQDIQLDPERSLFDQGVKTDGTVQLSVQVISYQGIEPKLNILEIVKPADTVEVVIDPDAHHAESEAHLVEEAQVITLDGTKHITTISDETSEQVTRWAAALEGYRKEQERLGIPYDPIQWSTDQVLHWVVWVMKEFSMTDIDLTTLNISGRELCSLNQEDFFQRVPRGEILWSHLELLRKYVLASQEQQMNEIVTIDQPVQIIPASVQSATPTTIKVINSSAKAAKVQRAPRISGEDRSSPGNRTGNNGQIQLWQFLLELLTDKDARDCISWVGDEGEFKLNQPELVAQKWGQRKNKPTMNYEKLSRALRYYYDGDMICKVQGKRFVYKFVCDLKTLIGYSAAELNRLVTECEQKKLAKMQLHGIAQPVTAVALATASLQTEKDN
# Summary of the method: as §1
# [4] = target: T4, ERG (Homo sapiens, UniProt P11308 1-479); conditions: protein: recombinant; tags: N-terminal GST; dsDNA, one strand shown
# T4 sequence: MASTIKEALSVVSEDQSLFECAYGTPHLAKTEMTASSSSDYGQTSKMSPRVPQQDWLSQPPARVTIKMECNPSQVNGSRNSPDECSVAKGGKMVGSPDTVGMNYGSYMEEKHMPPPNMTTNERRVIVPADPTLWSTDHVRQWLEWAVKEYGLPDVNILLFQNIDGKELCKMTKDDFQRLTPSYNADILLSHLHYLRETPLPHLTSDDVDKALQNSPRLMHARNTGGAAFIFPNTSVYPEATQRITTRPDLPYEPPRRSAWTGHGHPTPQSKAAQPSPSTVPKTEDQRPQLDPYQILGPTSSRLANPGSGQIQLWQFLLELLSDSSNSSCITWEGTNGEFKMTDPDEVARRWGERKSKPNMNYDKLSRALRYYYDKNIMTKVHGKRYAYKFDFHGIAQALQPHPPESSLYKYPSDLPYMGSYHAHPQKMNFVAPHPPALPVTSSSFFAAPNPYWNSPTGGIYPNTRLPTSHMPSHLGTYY
# Summary of the method: as §1
# [5] = target: ELF1 (Homo sapiens, UniProt P32519 1-619); conditions: protein: recombinant; tags: N-terminal GST; dsDNA, one strand shown
# ELF1, sequence (P32519 whole entry): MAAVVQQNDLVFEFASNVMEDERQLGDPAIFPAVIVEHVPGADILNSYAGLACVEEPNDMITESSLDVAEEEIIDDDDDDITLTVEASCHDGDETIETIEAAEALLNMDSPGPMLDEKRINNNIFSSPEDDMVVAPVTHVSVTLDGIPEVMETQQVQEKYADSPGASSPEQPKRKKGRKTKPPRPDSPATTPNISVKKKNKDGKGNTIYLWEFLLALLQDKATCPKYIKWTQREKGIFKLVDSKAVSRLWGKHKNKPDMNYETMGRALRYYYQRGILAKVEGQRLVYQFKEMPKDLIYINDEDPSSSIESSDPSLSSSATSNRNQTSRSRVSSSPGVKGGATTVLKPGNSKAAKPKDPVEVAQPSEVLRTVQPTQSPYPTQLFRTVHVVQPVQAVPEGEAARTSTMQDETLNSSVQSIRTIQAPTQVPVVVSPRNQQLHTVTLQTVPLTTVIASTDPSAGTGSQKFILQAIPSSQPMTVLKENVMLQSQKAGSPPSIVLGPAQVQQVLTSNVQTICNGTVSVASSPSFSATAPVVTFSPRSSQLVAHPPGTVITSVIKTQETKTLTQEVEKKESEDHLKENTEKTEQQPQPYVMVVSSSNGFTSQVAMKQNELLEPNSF
# Summary of the method: as §1
# [6] = target: T5, EHF (Homo sapiens, UniProt Q9NZC4 1-300); conditions: protein: recombinant; tags: N-terminal GST; dsDNA, one strand shown
# T5 sequence: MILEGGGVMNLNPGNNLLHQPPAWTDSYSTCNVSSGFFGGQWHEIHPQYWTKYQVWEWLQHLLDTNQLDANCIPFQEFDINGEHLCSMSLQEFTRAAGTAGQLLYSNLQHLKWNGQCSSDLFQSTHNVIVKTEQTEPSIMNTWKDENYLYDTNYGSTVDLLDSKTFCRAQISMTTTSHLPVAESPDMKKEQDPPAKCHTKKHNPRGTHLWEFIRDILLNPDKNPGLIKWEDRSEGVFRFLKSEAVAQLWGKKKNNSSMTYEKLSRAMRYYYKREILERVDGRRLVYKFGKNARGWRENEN
# Summary of the method: as §1
# [7] = target: SPI1 (Homo sapiens, UniProt P17947 1-270); conditions: protein: recombinant; tags: N-terminal GST; dsDNA, one strand shown
# Summary of the method: as §1
# [8] = target: SPIB (Homo sapiens, UniProt Q01892 1-262); conditions: protein: recombinant; tags: N-terminal GST; dsDNA, one strand shown
# SPIB, sequence (Q01892 whole entry): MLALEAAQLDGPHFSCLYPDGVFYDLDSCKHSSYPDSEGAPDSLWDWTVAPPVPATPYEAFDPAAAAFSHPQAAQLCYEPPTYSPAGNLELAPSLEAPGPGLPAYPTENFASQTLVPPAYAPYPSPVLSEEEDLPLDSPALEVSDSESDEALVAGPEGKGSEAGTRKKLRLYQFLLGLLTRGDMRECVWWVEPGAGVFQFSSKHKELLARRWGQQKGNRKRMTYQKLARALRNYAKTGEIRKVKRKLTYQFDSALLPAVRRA
# Summary of the method: as §1
# [9] = target: T6, ELK3 (Homo sapiens, UniProt P41970 1-407); conditions: protein: recombinant; tags: N-terminal GST; dsDNA, one strand shown
# T6 sequence: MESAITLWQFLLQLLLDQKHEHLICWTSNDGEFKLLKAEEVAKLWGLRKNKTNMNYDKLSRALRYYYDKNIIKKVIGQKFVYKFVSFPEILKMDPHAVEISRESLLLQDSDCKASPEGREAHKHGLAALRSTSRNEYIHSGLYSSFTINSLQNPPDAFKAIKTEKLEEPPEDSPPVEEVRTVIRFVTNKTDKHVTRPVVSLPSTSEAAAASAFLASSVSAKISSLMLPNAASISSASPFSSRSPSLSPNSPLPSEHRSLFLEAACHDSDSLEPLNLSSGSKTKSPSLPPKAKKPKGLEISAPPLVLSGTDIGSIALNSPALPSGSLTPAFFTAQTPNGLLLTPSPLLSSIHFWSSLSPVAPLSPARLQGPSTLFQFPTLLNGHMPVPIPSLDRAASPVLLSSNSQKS
# Summary of the method: as §1
# [10] = target: T7, FEV (Homo sapiens, UniProt Q99581 1-238); conditions: protein: recombinant; tags: N-terminal GST; dsDNA, one strand shown
# T7 sequence: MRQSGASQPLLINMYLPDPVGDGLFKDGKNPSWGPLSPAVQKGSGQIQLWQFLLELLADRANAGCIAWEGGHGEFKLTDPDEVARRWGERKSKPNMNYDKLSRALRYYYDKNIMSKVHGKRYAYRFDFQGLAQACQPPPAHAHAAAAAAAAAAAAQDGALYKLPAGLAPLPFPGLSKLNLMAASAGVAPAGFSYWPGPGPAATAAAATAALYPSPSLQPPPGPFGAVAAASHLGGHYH
# Summary of the method: as §1
# [11] = target: ETV5 (Homo sapiens, UniProt P41161 1-510); conditions: protein: recombinant; tags: N-terminal GST; dsDNA, one strand shown
# ETV5, sequence (P41161 whole entry): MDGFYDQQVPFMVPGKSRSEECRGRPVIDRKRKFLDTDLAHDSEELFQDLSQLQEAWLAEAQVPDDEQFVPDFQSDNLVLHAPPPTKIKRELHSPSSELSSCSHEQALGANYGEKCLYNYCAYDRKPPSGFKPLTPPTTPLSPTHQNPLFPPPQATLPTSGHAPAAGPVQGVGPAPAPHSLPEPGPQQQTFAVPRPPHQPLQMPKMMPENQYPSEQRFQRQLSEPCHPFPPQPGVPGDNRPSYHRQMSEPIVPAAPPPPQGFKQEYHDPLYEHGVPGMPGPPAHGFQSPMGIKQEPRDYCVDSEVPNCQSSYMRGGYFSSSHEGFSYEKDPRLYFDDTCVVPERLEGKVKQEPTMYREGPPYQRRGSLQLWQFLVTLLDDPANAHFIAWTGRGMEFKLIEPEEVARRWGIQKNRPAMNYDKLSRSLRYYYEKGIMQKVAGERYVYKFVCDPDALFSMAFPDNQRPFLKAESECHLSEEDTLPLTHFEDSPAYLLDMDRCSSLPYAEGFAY
# Summary of the method: as §1
# [12] = target: HSF1 (Homo sapiens, UniProt Q00613 1-529); conditions: protein: recombinant; tags: N-terminal GST; chain copies: 3; dsDNA, one strand shown
# HSF1, sequence (Q00613 whole entry): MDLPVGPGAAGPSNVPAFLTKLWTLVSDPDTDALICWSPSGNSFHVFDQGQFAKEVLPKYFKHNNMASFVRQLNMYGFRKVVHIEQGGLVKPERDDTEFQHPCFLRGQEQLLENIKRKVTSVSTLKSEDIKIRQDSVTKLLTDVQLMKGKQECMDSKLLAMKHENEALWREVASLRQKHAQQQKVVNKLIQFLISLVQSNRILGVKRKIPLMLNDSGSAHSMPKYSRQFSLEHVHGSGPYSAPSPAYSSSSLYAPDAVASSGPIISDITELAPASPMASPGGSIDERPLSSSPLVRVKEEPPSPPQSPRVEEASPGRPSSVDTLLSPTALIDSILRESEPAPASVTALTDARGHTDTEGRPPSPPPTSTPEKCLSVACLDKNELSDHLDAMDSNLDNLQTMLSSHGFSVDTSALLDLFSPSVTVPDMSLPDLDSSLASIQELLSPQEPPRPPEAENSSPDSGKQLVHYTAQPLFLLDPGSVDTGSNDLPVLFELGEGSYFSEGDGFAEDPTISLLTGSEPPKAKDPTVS
# Summary of the method: as §1
# [13] = target: T8, SPIC (Homo sapiens, UniProt Q8N5J4 1-248); conditions: protein: recombinant; tags: N-terminal GST; dsDNA, one strand shown
# T8 sequence: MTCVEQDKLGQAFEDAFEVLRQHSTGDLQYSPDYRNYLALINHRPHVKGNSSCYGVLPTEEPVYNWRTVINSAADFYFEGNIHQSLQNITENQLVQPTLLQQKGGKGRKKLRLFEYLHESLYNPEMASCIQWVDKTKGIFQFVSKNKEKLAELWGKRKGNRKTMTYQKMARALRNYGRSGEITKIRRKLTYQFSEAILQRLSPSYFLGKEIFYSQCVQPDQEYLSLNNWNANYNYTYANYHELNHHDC
# Summary of the method: as §1
# [14] = target: ELF4 (Homo sapiens, UniProt Q99607 1-663); conditions: protein: recombinant; tags: N-terminal GST; dsDNA, one strand shown
# ELF4, sequence (Q99607 whole entry): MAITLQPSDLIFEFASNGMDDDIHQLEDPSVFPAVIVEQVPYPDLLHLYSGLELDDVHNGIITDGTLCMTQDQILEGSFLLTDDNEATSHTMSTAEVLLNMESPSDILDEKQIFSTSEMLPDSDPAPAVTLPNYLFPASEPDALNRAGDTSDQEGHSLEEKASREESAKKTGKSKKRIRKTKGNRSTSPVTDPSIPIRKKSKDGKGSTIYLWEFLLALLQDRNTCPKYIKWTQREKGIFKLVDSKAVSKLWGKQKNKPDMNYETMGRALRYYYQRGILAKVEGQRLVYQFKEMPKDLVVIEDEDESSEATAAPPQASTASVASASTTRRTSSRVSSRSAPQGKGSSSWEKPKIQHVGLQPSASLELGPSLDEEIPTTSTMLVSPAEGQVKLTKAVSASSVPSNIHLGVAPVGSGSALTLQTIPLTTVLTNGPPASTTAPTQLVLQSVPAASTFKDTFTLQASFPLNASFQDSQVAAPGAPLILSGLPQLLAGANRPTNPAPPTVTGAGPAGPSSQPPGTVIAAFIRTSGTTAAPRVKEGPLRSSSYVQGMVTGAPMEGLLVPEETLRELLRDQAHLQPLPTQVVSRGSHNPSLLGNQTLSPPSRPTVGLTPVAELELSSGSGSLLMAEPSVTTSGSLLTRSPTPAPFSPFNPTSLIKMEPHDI
# Summary of the method: as §1
# [15] = target: T9, ELK4 (Homo sapiens, UniProt P28324-2 1-405); conditions: protein: recombinant; tags: N-terminal GST; dsDNA, one strand shown
# T9 sequence: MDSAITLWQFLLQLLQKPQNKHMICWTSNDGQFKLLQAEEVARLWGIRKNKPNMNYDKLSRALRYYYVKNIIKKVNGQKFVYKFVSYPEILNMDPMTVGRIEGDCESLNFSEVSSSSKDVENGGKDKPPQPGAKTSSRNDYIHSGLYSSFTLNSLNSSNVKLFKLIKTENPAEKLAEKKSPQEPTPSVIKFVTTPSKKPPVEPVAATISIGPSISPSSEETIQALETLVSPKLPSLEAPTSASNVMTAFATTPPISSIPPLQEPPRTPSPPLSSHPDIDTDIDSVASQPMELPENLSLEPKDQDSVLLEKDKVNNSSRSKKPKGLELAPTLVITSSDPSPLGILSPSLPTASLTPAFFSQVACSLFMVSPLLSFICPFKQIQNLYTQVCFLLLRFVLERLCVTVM
# Summary of the method: as §1
# [16] = target: T10, ETV2 (Homo sapiens, UniProt O00321 1-342); conditions: protein: recombinant; tags: N-terminal GST; dsDNA, one strand shown
# T10 sequence: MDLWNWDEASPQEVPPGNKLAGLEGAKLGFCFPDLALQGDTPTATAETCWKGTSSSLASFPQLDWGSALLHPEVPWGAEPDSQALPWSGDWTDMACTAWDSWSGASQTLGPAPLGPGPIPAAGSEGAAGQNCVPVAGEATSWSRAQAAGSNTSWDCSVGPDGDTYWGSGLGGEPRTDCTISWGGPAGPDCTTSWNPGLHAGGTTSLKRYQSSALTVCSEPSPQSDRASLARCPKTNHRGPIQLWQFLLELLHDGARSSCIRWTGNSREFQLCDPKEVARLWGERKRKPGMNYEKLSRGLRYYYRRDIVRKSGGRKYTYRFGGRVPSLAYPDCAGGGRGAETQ
# Summary of the method: as §1
# [17] = target: T11, ELF3 (Homo sapiens, UniProt P78545 1-371); conditions: protein: recombinant; tags: N-terminal GST; dsDNA, one strand shown
# T11 sequence: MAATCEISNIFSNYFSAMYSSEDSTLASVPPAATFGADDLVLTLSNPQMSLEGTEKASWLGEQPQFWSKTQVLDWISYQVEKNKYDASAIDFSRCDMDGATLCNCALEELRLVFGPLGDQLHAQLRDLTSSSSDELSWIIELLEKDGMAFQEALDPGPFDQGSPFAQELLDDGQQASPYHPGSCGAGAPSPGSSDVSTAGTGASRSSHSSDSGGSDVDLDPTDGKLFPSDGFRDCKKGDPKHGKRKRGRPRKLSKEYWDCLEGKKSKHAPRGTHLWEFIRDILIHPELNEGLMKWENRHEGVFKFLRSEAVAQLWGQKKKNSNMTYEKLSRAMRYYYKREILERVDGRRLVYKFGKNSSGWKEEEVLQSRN
# Summary of the method: as §1
# [18] = target: CRX (Homo sapiens, UniProt O43186 1-299); conditions: protein: recombinant; tags: N-terminal GST; dsDNA, one strand shown
# CRX, sequence (O43186 whole entry): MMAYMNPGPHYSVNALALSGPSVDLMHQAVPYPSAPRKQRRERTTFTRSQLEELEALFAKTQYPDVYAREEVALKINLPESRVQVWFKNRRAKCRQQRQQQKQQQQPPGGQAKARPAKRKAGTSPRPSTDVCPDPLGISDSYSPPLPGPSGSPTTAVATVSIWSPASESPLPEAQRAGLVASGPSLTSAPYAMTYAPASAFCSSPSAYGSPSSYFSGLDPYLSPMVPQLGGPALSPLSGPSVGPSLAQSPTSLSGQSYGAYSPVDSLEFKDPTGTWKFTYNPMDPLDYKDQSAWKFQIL
# Summary of the method: as §1
# [19] = target: ETV1 (Homo sapiens, UniProt P50549 1-477); conditions: protein: recombinant; tags: N-terminal GST; dsDNA, one strand shown
# ETV1, sequence (P50549 whole entry): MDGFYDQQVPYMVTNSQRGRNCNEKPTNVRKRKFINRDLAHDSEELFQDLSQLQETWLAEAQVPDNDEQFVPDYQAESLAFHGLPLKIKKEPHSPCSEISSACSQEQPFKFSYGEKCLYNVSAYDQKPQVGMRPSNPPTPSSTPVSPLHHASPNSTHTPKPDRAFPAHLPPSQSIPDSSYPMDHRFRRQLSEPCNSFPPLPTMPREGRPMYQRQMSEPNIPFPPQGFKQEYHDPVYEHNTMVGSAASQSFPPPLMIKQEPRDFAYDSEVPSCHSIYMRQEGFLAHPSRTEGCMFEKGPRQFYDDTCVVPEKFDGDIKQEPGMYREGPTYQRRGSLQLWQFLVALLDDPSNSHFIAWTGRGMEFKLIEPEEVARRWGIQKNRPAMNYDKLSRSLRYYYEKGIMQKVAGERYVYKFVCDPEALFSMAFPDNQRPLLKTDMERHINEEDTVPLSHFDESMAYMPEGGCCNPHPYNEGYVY
# Summary of the method: as §1
sequence,measurement,setting,value
TACTAA,binding signal,[1],"1.2 fold enrichment (6-mer frequency, TF over GST control)"
same,binding signal,[2],"1.23 fold enrichment (6-mer frequency, TF over GST control)"
same,binding signal,[3],"1.36 fold enrichment (6-mer frequency, TF over GST control)"
same,binding signal,[4],"1.29 fold enrichment (6-mer frequency, TF over GST control)"
same,binding signal,[5],"1.28 fold enrichment (6-mer frequency, TF over GST control)"
same,binding signal,[6],"1.3 fold enrichment (6-mer frequency, TF over GST control)"
same,binding signal,[7],"1.25 fold enrichment (6-mer frequency, TF over GST control)"
same,binding signal,[8],"1.23 fold enrichment (6-mer frequency, TF over GST control)"
same,binding signal,[9],"1.24 fold enrichment (6-mer frequency, TF over GST control)"
same,binding signal,[10],"1.16 fold enrichment (6-mer frequency, TF over GST control)"
same,binding signal,[11],"1.18 fold enrichment (6-mer frequency, TF over GST control)"
same,binding signal,[12],"1.51 fold enrichment (6-mer frequency, TF over GST control)"
same,binding signal,[13],"1.24 fold enrichment (6-mer frequency, TF over GST control)"
same,binding signal,[14],"1.32 fold enrichment (6-mer frequency, TF over GST control)"
same,binding signal,[15],"1.4 fold enrichment (6-mer frequency, TF over GST control)"
same,binding signal,[16],"1.1 fold enrichment (6-mer frequency, TF over GST control)"
same,binding signal,[17],"1.27 fold enrichment (6-mer frequency, TF over GST control)"
same,binding signal,[18],"2.1 fold enrichment (6-mer frequency, TF over GST control)"
same,binding signal,[19],"1.29 fold enrichment (6-mer frequency, TF over GST control)"
